# CHX counter – Cycloheximide Counterscreen for Small Molecule Inhibitors of Shiga Toxin; cell reporter, cycloheximide protein synthesis inhibition counterscreen; max response, %; actives 12% (n = 300,000); AID 2314, 2010; in the data active = max response mostly above about 13%, no sharp cut-off; inactive = mostly below about 14%; also: read at 38.3 µM for the half of the compounds with a filed dose; 0% is about no effect
# LmPK inh – qHTS Assay for Inhibitors of Leishmania Mexicana Pyruvate Kinase (LmPK); actives 0.37% (n = 290,000); AID 1721, 2009; purified LmPK, Kinase-Glo ATP luminescence, 1 h; Potency, µM (highest dose often 57.5 µM), inactives show top-dose activity change, negative = inhibition, usual class: inhibitors; also: potency is read from the fitted curve at half-maximal effect; % is scaled to controls: 0 for no effect and ±100 for the full control effect
#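 Screened at intermediate enzyme activity to detect both inhibitors and activators: LmPK at 0.1 nM, with a 0.5 nM enzyme column as activation reference. PEP 0.5 mM, ADP 0.1 mM; ATP detected by luminescence after 1 h.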
# Sm TGR block – qHTS Assay for the Inhibitors of Schistosoma Mansoni Peroxiredoxins. Schistosoma mansoni thioredoxin glutathione reductase (TGR), Q962Y6. purified TGR, DTNB reduction, TNB absorbance 405 nm. Potency, µM (series often up to 114 µM), for inactives: top-dose activity change, negative = inhibition, most hits filed as inhibitors. actives 3% (n = 360,000). AID 485364, 2010; also: potency is read from the fitted curve at half-maximal effect; % is scaled to controls: 0 for no effect and ±100 for the full control effect; nearly all actives have a fitted effect of over 60% in size
#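 First, TGR (20 nM dispensed) and NADPH were mixed with compound. Second, a 15 min room-temperature incubation followed. Third, further NADPH and then DTNB were added to start the reaction. Finally, TNB absorbance was monitored kinetically.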
# Giardia FBPA inh – qHTS Assay for Inhibitors of Fructose-1,6-bisphosphate Aldolase from Giardia Lamblia | A8B2U2 | purified Giardia FBPA | Potency, µM (doses to about 59.6 µM), for inactives: top-dose activity, negative = inhibition, usual class: inhibitors | actives 0.71% (n = 290,000); also: potency is read from the fitted curve at half-maximal effect; % is scaled to controls: 0 for no effect and ±100 for the full control effect; nearly all actives have a fitted effect of over 55% in size
# Target sequence (A8B2U2 whole entry, looked up): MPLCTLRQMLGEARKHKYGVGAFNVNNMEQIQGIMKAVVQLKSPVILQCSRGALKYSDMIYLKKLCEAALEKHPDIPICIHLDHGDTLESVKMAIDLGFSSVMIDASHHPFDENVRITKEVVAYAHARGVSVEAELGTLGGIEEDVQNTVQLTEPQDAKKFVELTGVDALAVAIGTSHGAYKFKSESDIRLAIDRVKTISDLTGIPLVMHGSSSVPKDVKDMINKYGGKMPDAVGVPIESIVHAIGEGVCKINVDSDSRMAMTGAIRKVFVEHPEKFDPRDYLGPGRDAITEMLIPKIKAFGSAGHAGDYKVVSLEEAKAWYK
#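 40 nM FBPA preincubated 10 min at RT with compound (up to 57.5 uM final), then substrate plus GAPDH/TPI/NAD/arsenate coupling and diaphorase/resazurin added. Fluorescence read after 20 min at RT, 525/598 nm.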
# Shiga toxin inh – A qHTS for Small Molecule Inhibitors of Shiga Toxin. Vero cells, Shiga toxin protein synthesis inhibition reporter. inhibition, % at 38.7 µM. actives 9.2% (n = 290,000); in the data active = inhibition mostly above about 28%, no sharp cut-off; inactive = mostly below about 43%; also: 0% is about no effect
# TbPYK inhibitor – qHTS of Trypanosoma Brucei Inhibitors; pyruvate kinase (Trypanosoma brucei), Q57TT1; TbPYK enzyme, Kinase-Glo Plus ATP luminescence, 45 min; Potency, µM (highest dose often 76.8 µM), inactives show at the highest dose activity, negative = inhibition, most hits filed as inhibitors; actives 0.12% (n = 410,000); also: potency is read from the fitted curve at half-maximal effect; % is scaled to controls: 0 for no effect and ±100 for the full control effect; nearly all actives have a fitted effect of over 50% in size
#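 Glycolytic pyruvate kinase of T. brucei was incubated with substrate, test compound and 130 uM ADP for 45 minutes at room temperature. Luminescent Kinase-Glo Plus signal was measured after 10 minutes.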
# The depositor's hits bear a star; ? = inconclusive; / = not tested or not shown. The entries come from a sample that favours hits as a whole. Unless noted, calls follow the shape of the dose curve; as a rule, active = well fitted curve in the direction sought with a large enough effect; inconclusive = small, poorly fitted or top-dose-only effect, or another doubt; inactive = no such curve, though single readings can be large; an effect the other way counts as inactive or inconclusive.
SMILES,CHX counter,LmPK inh,Sm TGR block,Giardia FBPA inh,Shiga toxin inh,TbPYK inhibitor
Cc1ccc2oc(-c3ccc(NC(=O)CC(C)C)cc3)nc2c1,34.0*,-3.9%,0.4%,-1.5%,143.2*,1.2%
CN(C)CCCNC(=O)C1(O)c2cc(Br)ccc2NC(=O)N1c1c(F)cccc1F (centres undefined),-1.4,-3.8%,1.7%,3.4%,14.8,-3.4%
N/C(=N\OC(=O)c1ccccc1)c1ccn[nH]1,24.6*,-20.2%,6.1%,/,48.7*,-24.8%
Cc1ccc(-c2nnc(N)o2)cc1,14.0,1.5%,5.0%,2.4%,30.3,-1.2%
C=CCn1c(CNC(=O)c2ccco2)nnc1SCC(=O)c1ccccc1,12.0*,-3.4%,?,-14.9%,24.4,?
CC1C(=O)OC2C(O)C34C5CC(C(C)(C)C)C36C(OC(=O)C6O)OC4(C(=O)O5)C12O (centres undefined),/,/,/,8.5%,/,/
O=C(Nc1ccc(N2CCN(c3ccc(C(F)(F)F)cn3)CC2)nc1)c1cccs1,4.0,6.6%,11.1%,5.2%,4.8,8.3%
c1ccc(N=Nc2ccc3cccccc2-3)cc1,/,/,/,/,/,-1.5%
COC(=O)c1c(C)[nH]c(C(=O)OCc2ccc(F)cc2)c1C,78.2*,4.0%,-3.4%,3.1%,133.9*,-23.4%
CN(C)c1cc(-c2ccc(Cl)c(Cl)c2)oc(=O)c1Cl,-3.5,1.7%,39.8µM*,0.1%,-11.8,2.0%
O=c1[nH]c(=O)n(CCC2=CCCCC2)c(O)c1C=NCCN1CCNCC1,-2.5,-1.6%,10µM*,1.2%,-23.6,-2.1%
CC(C)=CCC/C(C)=C/CC/C(C)=C/CC/C(C)=C/CC1=C(C)C(=O)c2ccccc2C1=O,-5.7,-5.3%,31.6µM*,?,15.2,2.7%
O=C(CN1C(=O)/C(=C/c2cccc(Br)c2)SC1=S)NCCCN1CCOCC1,8.3,0.6%,-11.4%,/,16.0,2.4%
Cc1cc(C2=NNC(=Nc3ccccc3)SC2)c(C)n1C,34.8*,-7.5%,-7.9%,-14.4%,68.7*,?
COC(=O)N1CCC2(CCN(C(=O)Nc3cccc(F)c3)CC2)CC1,/,/,/,-0.8%,/,3.4%
CC(=O)C[C@H](O)CC(=O)[C@H]1OC(=O)CC/C=C\Cc2ccccc21,/,/,-32.4%,/,/,-6.6%
Cc1ccc(/C=C2/SC(=S)N(CCC(=O)N3CCN(C)CC3)C2=O)cc1,-3.0,-2.6%,-14.7%,-1.6%,7.9,4.4%
CC(C)(S)[C@H](N)C(=O)O,/,/,/,-11.0%,/,/
CCOC(=O)c1cc(S(=O)(=O)Nc2ccc(OC)cc2OC)cn1C,-1.4,-3.6%,56.2µM*,-1.7%,-3.4,-1.2%
Oc1ccccc1CNc1ccc(Br)cn1,-2.7,-3.3%,10.8%,-2.8%,11.3,-7.0%
O=C(Nc1nc(-c2ccccn2)cs1)C1CC(=O)N(c2ccc3c(c2)OCCO3)C1 (centres undefined),24.5*,-1.5%,-16.0%,21.3%,18.1,-5.3%
COc1ccc(OCCn2c(NC(=O)c3ccc(OC)cc3)nc3ccccc32)cc1,/,/,-8.7%,/,/,1.7%
Cc1cc(C)c2c(N)c(C(=O)Nc3ccccc3Br)sc2n1,24.2*,0.1%,4.8%,3.0%,38.8*,-3.1%
CC(C)(C)OC(=O)N1CCC(c2c(C(=O)NCCN3CCCC3)cnn2-c2ccc(Cl)cc2)CC1,/,/,2.4%,/,/,1.1%
COc1ccc(C2=Nn3c(nnc3-c3ccc(OC)c(OC)c3)SC2)cc1,-0.6,/,/,5.1%,-8.5,/

# Assay outcomes deposited in PubChem BioAssay by National Center for Advancing Translational Sciences (NCATS).
